p53null 32C kill = qHTS Screen for Compounds that Selectively Target Cancer Cells with p53 Mutations: Cytotoxicity of p53 Null Cells at the Permissive Temperature; AID 903, 2007; 0.62% of 55,000 active; Potency, µM (highest dose often 46.1 µM), for inactives: top-dose activity change, negative = cytotoxicity, actives largely listed as cytotoxic; H1299-neo p53 null cells, ATP luminescence, 24 h, 32C;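 further: 0% = DMSO only and -100% = full killing by 100 µM tamoxifen; nearly all actives have a fitted effect of over 55% in size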
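Cells lacking p53 (H1299-neo) are plated at 600 per well and allowed to settle overnight at 37C. Test compounds (up to 46 uM) are added and held 24 hours at 32C, then ATP is quantified by luminescence.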
SKOV3 invasion = Primary qHTS assay for Inhibitors of ovarian cancer metastasis using an organotypic tumor microenvironment (TME) model; SKOV3ip1-GFP adhesion/invasion on 3D omental model, fluorescence; Potency, µM (doses to about 45.8 µM), for inactives: top-dose activity change, negative = inhibition, usual class: inhibitors; 0.1% of 46,000 active;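 further: plate controls were DMSO wells for no effect and tomatine positive control wells for full effect; nearly all actives have a fitted effect of over 65% in size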
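qHTS, 4-pt dose (0.36-46 umol/L); SKOV3ip1-GFP, 1,200 cells/well, no FBS; primary omental fibroblast/mesothelial co-culture 48 h pre-grown; 2 h RT + 16 h 37 C; PBS wash, 4% PFA; GFP count 488/509 nm.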
NTMT1 inh = Primary qHTS for Inhibitors of N-terminal methyltransferase 1 (NTMT1): MTaseGlo Assay; N-terminal Xaa-Pro-Lys N-methyltransferase 1 (Homo sapiens), Q9BV86; NTMT1 MTase-Glo SAH luminescence, purified enzyme; Potency, µM (titrated, usually from 114 µM), inactives show at the top dose activity change, negative = inhibition, actives largely listed as inhibitors; 2.5% of 59,000 active; AID 1645870, 2021;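 further: plate controls were DMSO vehicle for no effect and no enzyme for full effect; nearly all actives have a fitted effect of over 65% in size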
FH mod = Identification of activators of human fumarate hydratase by quantitative high-throughput screening. Fumarate hydratase, mitochondrial (Homo sapiens), P07954. FH coupled MDH/diaphorase resazurin fluorescence, 15 min. Potency, µM (titrated, usually from 79.9 µM), inactives show at the top dose activity change, negative = inhibition, hits mostly inhibitors. 0.22% of 54,000 active. AID 1347055, 2019; further: the screen sought activators but most active calls are inhibition curves; nearly all actives have a fitted effect of over 45% in size
Target sequence (P07954 whole entry, looked up): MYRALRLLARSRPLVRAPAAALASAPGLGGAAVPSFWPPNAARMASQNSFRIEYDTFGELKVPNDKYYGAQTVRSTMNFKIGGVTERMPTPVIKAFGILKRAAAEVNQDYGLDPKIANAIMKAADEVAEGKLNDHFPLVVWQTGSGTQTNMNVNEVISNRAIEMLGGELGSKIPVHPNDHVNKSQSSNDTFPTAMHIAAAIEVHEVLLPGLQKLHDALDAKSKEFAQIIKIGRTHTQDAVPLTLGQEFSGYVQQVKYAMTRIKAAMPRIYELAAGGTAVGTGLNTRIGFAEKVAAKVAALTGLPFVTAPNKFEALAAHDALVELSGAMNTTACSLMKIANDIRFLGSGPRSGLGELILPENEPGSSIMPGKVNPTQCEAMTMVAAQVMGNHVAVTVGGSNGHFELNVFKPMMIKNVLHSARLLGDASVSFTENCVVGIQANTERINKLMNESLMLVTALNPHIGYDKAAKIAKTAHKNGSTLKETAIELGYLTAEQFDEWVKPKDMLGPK
p53null 39C tox = qHTS Screen for Compounds that Selectively Target Cancer Cells with p53 Mutations: Cytotoxicity of p53 Null Cells at the Nonpermissive Temperature; H1299 p53-null (neo) cells, 39C, ATPlite viability, 24 h; Potency, µM (highest dose often 46.1 µM), for inactives: top-dose activity, negative = cell killing, actives largely listed as cytotoxic; 0.97% of 55,000 active;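 further: 0% = DMSO only and -100% = full killing by 100 µM tamoxifen; nearly all actives have a fitted effect of over 50% in size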
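Cells seeded at 600/well, 37C overnight. Compound added (up to 46 uM), plates shifted to 39C for 24 hr. ATPlite added, luminescence read after 20 min at room temperature.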
* marks the source's active call; other numbers are inactive results; i = inactive; u = inconclusive; x = no result shown; ! = not active in a repeat; [ ] = another dose, or the depositor's remark. Shown is part of a subset that was picked to be rich in hits. The call rests on the fitted dose curve; in most records, active means well fitted curve in the direction sought with a large enough effect; inconclusive means small, poorly fitted or top-dose-only effect, or another doubt; inactive means no such curve, though single readings can be large; an effect the other way counts as inactive or inconclusive. Unless noted, on the % scale 0 is the no-effect control and ±100 the full control effect; potency means the concentration at half of the fitted maximal effect.

SMILES	p53null 32C kill	SKOV3 invasion	NTMT1 inh	FH mod	p53null 39C tox
O=C(Nc1ccc(S(=O)(=O)Nc2ncc(-c3ccccc3)s2)cc1)c1ccc2ccccc2c1	x	x	19%	x	x
O=C1NC(=O)C(=Cc2ccc(-c3ccc(F)cc3)o2)S1	x	-18%	22µM*	-16%[53.3 µM]	x
CC12CCC3C(C)(C)C(O)CCC3(C)C1Cc1c(oc(C(=O)O)cc1=O)O2 (centres undefined)	x	x	1%[29.8 µM]	-2%[53.3 µM]	x
COc1ccccc1NC(CC(=O)c1ccccc1)C(=O)OCC(=O)c1ccc(C)c(C)c1 (centres undefined)	18µM*	x	x	x	x
CCOC(=O)C1CCN(C(=O)c2ccc3c(c2)sc2nc(-c4ccc(OC)cc4)cn23)CC1	10%	i	89µM*	-23%	19%
O=C(CN1C(=O)N/C(=C\c2cccn2-c2cccc(C(=O)O)c2)C1=O)Nc1cccc(F)c1	x	x	1%[57.5 µM]	x	x
O=C1Nc2ccccc2/C1=C/c1cc(O)ccc1O	x	x	40µM*	u	x
CCOC(=O)c1cccc(NC(=O)CC(c2cc(OC)c(OC)c(OC)c2)N2Cc3ccccc3C2=O)c1 (centres undefined)	-3%	8%	89µM*	-13%	6%
CC(=O)Nc1sc2c(c1C(=O)O)CCNC2	x	x	7%	x	x
O=C1Nc2ccccc2/C1=C\c1ccc([N+](=O)[O-])cc1	x	x	-17%	x	x
Cc1nc(NC(=O)N2CCCC2C(N)=O)sc1-c1ccnc(C(C)(C)C(F)(F)F)c1 (centres undefined)	x	x	45µM*	5%	x
COc1ccc(OC)c(CNC(=O)Nc2cn(CC(C)C)c(=O)c3ccccc23)c1	0%	11%	-1%	32µM*[activator]	-11%
COc1cccc(O)c1CNc1ccc(S(=O)(=O)Nc2nccs2)cc1	x	x	-3%	x	x
CCOc1ccc(NC(C)=O)cc1	x	x	-10%[57.5 µM]	6%[53.3 µM]	x
Cc1cc(-c2nc3ncccc3o2)ccc1N	11µM*	x	x	x	u
C[C@](N)(Cc1ccc(O)c(O)c1)C(=O)O	x	-1%	35µM*	u	x
CCN(CC)C(=S)SSC(=S)N(CC)CC	x	u	3.5µM*!	u	x
COc1ccccc1Nc1nn2c(=O)c3ccc(C(=O)NCCc4ccccc4)cc3nc2s1	u	u	u	8%	6.3µM*
CC[C@@H](C)Nc1cc(C(=O)NC2CC3CCC(C2)N3c2ccc(C(=O)C3CC3)cn2)c(C)cc1C(N)=O (some centres undefined)	x	x	-1%[57.5 µM]	-10%	x
COC(=O)COc1ccc(-c2nnc(Nc3ccc(O)cc3)c3ccccc23)cc1	20%	2.5µM*	10%	-23%	0%
COc1ccc(C(=O)Nc2cccc(-c3cn4ccsc4n3)c2)cc1OC	u	i	u	-24%	13µM*
Cn1cc(-c2cnn3c(N)c(Br)c([C@H]4CCCNC4)nc23)cn1	x	18%	-13%[57.5 µM]	-12%[53.3 µM]	x
Cc1ccnc(NC(=O)/C=C/c2cccs2)c1	10µM*	x	x	x	x
CC12CCC(OC3OC(CO)C(O)C(OC4OC(CO)C(O)C(O)C4O)C3O)CC1=CCC1C2CCC2(C)/C(=C3/COC(=O)C3)CCC12O (centres undefined)	x	x	13%[12.6 µM]	5%[20.6 µM]	x
Cc1cc2oc(=O)c(CC(=O)O)c(C)c2c2occ(-c3ccccc3)c12	u	-1%	28µM*	-20%	-30%
SMILES	p53null 32C kill	SKOV3 invasion	NTMT1 inh	FH mod	p53null 39C tox
Cc1ccc(S(=O)(=O)Nc2cccc(-c3ccc(N4CCCCC4)nn3)c2)s1	13µM*	-1%	-13%	u	13µM*
CC(=O)c1cccc(NC(=O)c2cc(-c3ccc4c(c3)OCCO4)on2)c1	2µM*	i	u	3%	3.2µM*
CCCOc1ccc(CN2C(=O)C(=O)c3cccc(C)c32)cc1	67%	u	-11%	-7%	u
CCCCN(C)CC(O)Cn1cc(/C=C/C(=O)c2ccc(OCC)cc2)c2ccccc21 (centres undefined)	u	u	-23%	-21%	5µM*
C/C=C1/[C@H](O[C@@H]2O[C@H](CO)[C@@H](O)[C@H](O)[C@H]2O)OC=C(C(=O)OC)[C@H]1CC(=O)OCCc1ccc(O)c(O)c1	x	x	-7%[29.8 µM]	0%[53.3 µM]	x
O=C(CCNC(=O)c1ccc(OC(F)(F)F)cc1)N[C@@H]1CCCc2ccccc21	x	x	9%	x	x
Cn1cc(-c2cnn3c(N)c(Br)c([C@@H]4CCCNC4)nc23)cn1	x	x	35µM*!	0%	x
Cc1ccc(NC(=O)N2CCc3ccccc32)cc1	5.6µM*	x	x	x	5µM*
CC(=O)Nc1sc2c(c1-c1nc3ccccc3s1)CNC2	x	-11%	79µM*!	-15%	x
COc1cccc(NC(=O)Nc2cc(-c3cn4cccnc4n3)ccc2C)c1	-10%	0%	u	4%	u
Cc1nc2c(C(=O)NCCc3ccccc3)c[nH]n2c(=O)c1Cc1ccccc1F	16µM*	i	-20%	-18%	u
CCOC(=O)c1cnc2ccc(-c3cncc(NS(=O)(=O)c4ccccc4)c3)cn12	x	x	28µM*	23%	x
CCOc1ccc(NC2SC(=O)N(Cc3ccccc3)C2=O)cc1 (centres undefined)	7%	-8%	2%	40µM*[activator]	-6%
COc1cc(OC)cc(C(=O)Nc2ccc3nc4c(c(Nc5ccc(OC)c(OC)c5)c3c2)CCCC4)c1	u	u	-27%	-19%	u
COc1cc(C(O)C(CO)Oc2ccc(CCCO[C@@H]3O[C@@H](C)[C@H](O)[C@@H](O)[C@H]3O)cc2OC)ccc1O (some centres undefined)	x	x	7%[29.8 µM]	1%[53.3 µM]	x
O=c1oc2ccc3ccccc3c2cc1-c1nnc(Nc2ccccc2F)s1	4%	-4%	-3%	2%	-3%
Cc1c(Cl)cccc1-c1ccc(/C=C(\C#N)c2nc3ccccc3[nH]2)o1	u	-22%	-27%	-6%	10µM*
CCC(C)Cn1c(/C=C/c2ccccc2)nc2ccccc21 (centres undefined)	u	-4%	-18%	-15%	10µM*
N#CC1=C2SCN(C3CCCCC3)CN2C(=O)CC1c1ccc(F)cc1 (centres undefined)	4%	-26%	25µM*	-18%	6%
CCc1cccc(CC)c1NC(=O)c1cc(S(=O)(=O)N2CCc3ccccc32)cn1C	44%	i	14%	7%	22%

Bioassay records from PubChem BioAssay.
